# Assay results from PubChem BioAssay.
# A number with no mark means an inactive call. Activity calls are given as the source filed them.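 The calls were made as follows: active = inhibition of the reporter signal at or above 50%; inactive = inhibition below 50%.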
# Assay: inhibitors of poly I:C-induced TLR3 signaling, primary screen, cell-based, poly I:C stimulus, luciferase, 10K MLSCN set (AID 602277)
# Conditions: HEK293-TLR3 RL24 IRF3 luciferase reporter, at 10 µM, stronger effect = higher value
row,Structure (SMILES),inhibition
1,CCc1nc(NCCCN2CCOCC2)c2oc3ccccc3c2n1,25.2%
2,CCOC(=O)N1CCN(C(=O)CSc2cc(C)nc3c(-c4ccccc4OC)c(C)nn23)CC1,-5.36%
3,O=C1c2ccccc2C(=O)N1CNc1ccccc1,-8.22%
4,CC(C)(C)OC(=O)N1CC=C2C(C#N)=C(N)C(C#N)(C#N)C(c3cccs3)C2C1 (stereo not given),8.03%
5,CCOC(=O)Nc1cc(OC)c(OC)cc1Cc1nccc2cc(OC)c(OC)cc12,5.89%
6,Cc1cc(=O)n2nc(-c3ccccc3)sc2n1,-64.6%
7,COc1cccc(C2CC(=O)Nc3c2c(=O)n(C)c(=O)n3C)c1OC (stereo not given),16.2%
8,CCOC(=O)N1CCN(c2c(N3CCc4ccccc4C3)c(=O)c2=O)CC1,16.4%
9,COC(=O)Cc1c(C)c2ccc(OCC(=O)N3CCOCC3)cc2oc1=O,13.9%
10,Cc1cccc(OCC(=O)N(Cc2cccs2)C2CCS(=O)(=O)C2)c1C (stereo not given),16.1%
11,CN(C)S(=O)(=O)c1ccc(/C(O)=C2/C(=O)C(=O)N(CCN3CCCCC3)C2c2cccnc2)cc1 (stereo not given),-24%
12,CCOC(=O)c1sc2nc(NC(=O)C3CCCCC3)sc2c1C,-9.22%
13,O=P1(O)C=C(c2ccccc2)NC(c2ccccc2)=C1,7.48%
14,CC1(C)NC(=O)N(CCOc2cccc(Cl)c2Cl)C1=O,18.5%
15,Cn1c(=O)c2c(nc(CN3CCCCC3)n2CCc2ccccc2)n(C)c1=O,-8.47%
16,CS(=O)(=O)N1CCN(c2ccccc2NC(=O)c2ccc(-c3ccc(Cl)cc3Cl)o2)CC1,23.2%
17,CCOc1cc2[nH]c(=O)n(CCCCC(=O)NCc3ccco3)c(=O)c2cc1OCC,35.9%
18,O=C(NCc1ccco1)C1(S(=O)(=O)c2ccc(Cl)cc2)CC1,32.7%
19,O=C(Nn1c(C2CC2)nc2ccccc2c1=O)c1ccco1,23.5%
20,COCCCN1C(=O)C(=O)/C(=C(/O)c2ccc(OCC(C)C)cc2C)C1c1cccnc1 (stereo not given),23.2%

row,Structure (SMILES),inhibition
1,CCn1c2ccccc2c2cc(Nc3cc(C)nc4ncnn34)ccc21,87.2% (active)
2,COc1cc(NC(=O)C2CCCN2S(=O)(=O)c2cccc3cccnc23)cc(OC)c1OC (stereo not given),32%
3,CCOc1ccc(Cn2nnc(C(=O)NCc3ccc(OC)cc3)c2N)cc1,30.1%
4,CCOC(=O)c1[nH]c(C)c(C(=O)NCc2ccccn2)c1C,14.1%
5,COc1ccc2cc(C#N)c(SCC(=O)N3CCCC3)nc2c1,-5.53%
6,Cc1ccccc1Nc1cc2ccccc2c(=O)[nH]1,20.8%
7,O=C(CNc1ccc(Oc2ccccc2)cc1)N1CCOCC1,3.08%
8,CCCOC(=O)C1C2C=CC3(CN(c4cccc(Cl)c4)C(=O)C13)O2 (stereo not given),28.1%
9,COc1cc(NC(=O)c2cc(CC(C)C)on2)c(OC)cc1Cl,46.6%
10,O=S(=O)(Nc1ccccn1)c1ccc(Oc2ccccc2)cc1,20.6%
11,O=C(c1cc2ccccc2oc1=O)N1CCN(c2ccc(N3CCOCC3)nn2)CC1,18.4%
12,Cc1ccc(-c2nc(CS(=O)CC(=O)NCCN(CC(C)C)CC(C)C)c(C)o2)cc1 (stereo not given),30.9%
13,O=c1ccc(S(=O)(=O)N2CCC(Cc3ccccc3)CC2)c[nH]1,31.9%
14,O=C(NCCC1=CCCCC1)C1CC(=O)N(C2CCCCCC2)C1 (stereo not given),27.5%
15,Cc1nn(C(=O)c2ccoc2C)c(N)c1-c1ccccc1,-123%
16,Cc1nnc(N2C(=O)c3oc4ccccc4c(=O)c3C2c2ccco2)s1 (stereo not given),13.8%
17,O=c1[nH]c2sc3c(c2c2nncn12)CCCC3,-10%
18,C=COC(=O)CSc1snc(SCC(=O)OC)c1C#N,18.4%
19,COc1ccc(-n2c(=O)c3c4c(sc3n3c(C)nnc23)CCCC4)cc1,19.4%
20,CCOC(=O)N1CCC(NC(=O)Cn2ncc3c4ccccc4n(C)c3c2=O)CC1,26%
